# Source: PubChem (several laboratories)
# Compounds with a hit are over-represented: about 12% of the library has one in this group of screens.
# PLAP act: activators of human placental alkaline phosphatase; activation fold at 20 µM; purified PLAP enzyme, luminescent substrate read-out; hits give high values; 96,000 compounds, 1.2% hits; P05187; in the data active = activation fold above about 2
# PostGolgi yeast: growth inhibition of a yeast mutant, post-Golgi transport screen. post-Golgi transport phenotypic cell assay. inhibition, % at 10 µM. 98,000 compounds, 0.9% hits. AID 739;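 note: yeast cells grown in 1536-well plates; yeast grown about 18 h at 30C before absorbance read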
# Cav32 inh: human Cav3.2 channel inhibition, primary screen; Cav3.2-expressing cells, Fluo-4 calcium fluorescence FDSS; hits give low values; 100,000 compounds, 4% hits; B-score at 10 µM; O95180;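 active = single-dose well whose peak fluorescence ratio is a statistical outlier from its plate by either plate-standardised score or position-corrected B-score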
# D1 mod: allosterically modulates the human D1 dopamine receptor | AID 641 | HEK293 D1, CRE-luciferase, dopamine EC30 potentiation; actives deviate in either direction | 58,000 compounds, 5.9% hits | B-score at 10 µM | P21728;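 active = luminescence count or its row- and column-corrected plate score outside the 99.7% band of the plate's sample wells, on either side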
# Target sequence (P21728 whole entry, looked up): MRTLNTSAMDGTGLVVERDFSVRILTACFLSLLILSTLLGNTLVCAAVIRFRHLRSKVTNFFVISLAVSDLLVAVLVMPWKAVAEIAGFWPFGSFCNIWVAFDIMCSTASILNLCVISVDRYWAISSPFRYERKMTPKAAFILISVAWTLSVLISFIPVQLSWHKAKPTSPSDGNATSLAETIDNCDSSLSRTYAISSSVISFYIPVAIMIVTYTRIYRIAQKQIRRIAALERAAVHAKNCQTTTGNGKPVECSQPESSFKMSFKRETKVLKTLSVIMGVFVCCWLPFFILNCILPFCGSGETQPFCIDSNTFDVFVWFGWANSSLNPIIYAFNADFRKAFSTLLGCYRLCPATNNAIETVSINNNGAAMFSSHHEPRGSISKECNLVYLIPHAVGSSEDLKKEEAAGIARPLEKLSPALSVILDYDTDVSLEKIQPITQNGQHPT
# PostGolgi ctrl: growth of the yeast control strain, post-Golgi counter-screen. efflux-deficient yeast background strain, growth absorbance A615, 16 h. inhibition, % at 10 µM. 98,000 compounds, 5% hits
# hDAT+cocaine: modulates human dopamine transporter uptake under cocaine. LLC-PK1 hDAT cells, [14C]-dopamine uptake with cocaine IC80; actives deviate in either direction. Q01959. B-score at 10 µM. 110,000 compounds, 1.3% hits;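 active = Z score or B-score, a plate-position-corrected score, falls beyond the plate's 99.7% confidence bounds, in either direction; inactive = both scores lie inside the 99.7% bounds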;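 note: scored against the spread of the other compound wells on the same plate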
# An asterisk follows results filed as active; x = no result shown. Cut-off read from the data, not from the text of the source, unless noted: active = inhibition above about 30%; inactive = the rest.
SMILES,PLAP act,PostGolgi yeast,Cav32 inh,D1 mod,PostGolgi ctrl,hDAT+cocaine
OC(c1cccc(OCc2ccccc2)c1)c1nnc(-c2ccccc2)o1 (stereo not drawn),1.1,-0.6,0.218,-1.3,56.2*,-1.66
CC(C)=C1SC(N2CCCCC2)=NC1=O,1,-1.6,0.914,x,-3.6,0.378
CC1(C(=O)c2ccccc2)C2c3c(ccc4ccccc34)OC(=O)C21C(=O)N1CCOCC1 (stereo not drawn),1.5,6.0,-3.43,x,46.4*,1.1
CCOC(=O)Cn1c(S(=O)(=O)Cc2ccc(F)cc2)nc(-c2ccccc2)c1-c1ccccc1,1.1,-0.5,-2.42,x,20.8,-0.00784
COc1ccc(-c2nc3c(c(=O)[nH]c(=O)n3Cc3ccccc3)n2Cc2ccccc2)cc1,1.6,-0.8,-6.39*,x,35.1*,-0.0289
COc1cc2c(cc1OC)C(c1ccc(-c3cc(Cl)ccc3Cl)o1)=NCC2,1.3,25.8,-0.335,x,52.4*,0.714
CC(=O)Nc1ccccc1N(C)S(=O)(=O)c1ccc(C)cc1,1.1,5.3,0.312,-0.858,2.5,0.518
O=C(Cc1ccc(S(=O)(=O)N2CCOCC2)s1)NCC1CCCCC1,0.9,-5.4,0.591,-7.03*,4.8,-0.202
N#Cc1c(C(F)(F)F)cc(-c2ccccc2)[nH]c1=O,1.2,-4.3,-2.8,x,-10.3,0.111
CC1CN(C2CCN(C(=O)c3ccccc3Cl)CC2)CC(C)O1 (stereo not drawn),1.3,-2.2,x,x,5.0,0.33
COc1ccccc1C1CN=NC12CCCc1ccccc1C2=O (stereo not drawn),1,-14.3,-4.74*,x,34.9*,-0.0652
Cn1nc(-c2ccc(N3CCOCC3)c(NS(=O)(=O)c3ccc(Cl)cc3)c2)c2ccccc2c1=O,1.1,-11.1,2.25,x,30.4*,0.732
Cc1nn(-c2ccccc2)c(Cl)c1C(=O)Nc1nnc(C2CCCCC2)s1,1.1,-2.7,-4.39*,x,0.7,0.949
COc1ccc(NC(=O)c2ccccc2NC(=O)C2CCCO2)cc1 (stereo not drawn),1.1,-0.9,0.408,0.168,1.4,-9.04*
COc1ccc(CCNC(=O)COc2ccc(S(=O)(=O)N3CCOCC3)cc2)cc1,1.2,-4.3,-0.066,0.654,-3.2,2.44*
O=C(NCc1ccncc1)C12CC3CC(CC(C3)C1)C2,1,-1.2,0.707,0.953,7.2,-0.421
CC(=O)Nc1ccc2c(c1)nc(CCN1CCN(C)CC1)n2C,1,0.5,0.233,0.421,2.7,-1.23
Cc1ccc(Cl)cc1N1CCN(C(c2cccnc2)c2nnnn2C2CCCCC2)CC1 (stereo not drawn),1.6,4.6,-4.99*,0.0781,36.9*,-0.435
O=C(c1ccccc1)N1CCCCC(Sc2nnc3ccccn23)C1=O (stereo not drawn),0.9,-1.6,-3.2,-0.365,31.0*,0.175
CCCc1cc(-c2n[nH]c(C)c2-c2ccc(C(=O)OCC)o2)c(O)cc1O,1.7,-19.0,-1.73,0.825,4.6,-0.242
COc1cccc(NC(=O)CSCc2n[nH]c(=O)[nH]2)c1,0.8,-1.8,0.993,0.926,3.9,-1.14
Cc1cc(S(=O)(=O)N(Cc2ccccn2)Cc2ccco2)ccc1-n1cnnn1,1.5,7.0,-0.351,0.209,-10.5,2.61*
CCC(=O)Nc1nc2ccc(NC(C)=O)cc2s1,0.9,-0.9,0.327,0.0316,-8.1,0.359
CCOc1ccc(-c2nnc(-c3snc(-c4ccc(F)cc4)c3N=CN(C)C)o2)cc1,1.2,-6.5,-0.601,-0.289,9.8,0.421
Cn1cc(CC(=O)NCCCN2CCCC2=O)c2ccccc21,1.1,3.8,0.806,-0.0873,3.9,-1.92
SMILES,PLAP act,PostGolgi yeast,Cav32 inh,D1 mod,PostGolgi ctrl,hDAT+cocaine
COc1[nH]c(/N=C/c2ccccc2)c(C#N)c1C#N,1.1,-3.2,-5.92*,-1.13,8.8,0.529
COc1ccc(CSCC(=O)N/N=C/c2ccccc2OCc2ccccc2)cc1,1.2,1.4,-5.75*,x,20.8,1.26
Cc1cc(C)cc(-n2nnc(C(=O)NCc3ccccc3Cl)c2N)c1,1,-1.9,-0.494,-0.152,-4.8,-0.631
O=S(=O)(NCCn1ccc2ccccc21)c1ccccc1,1,-3.1,-1.52,x,14.2,-0.453
CC(C)NC(=O)c1cc(-c2ccco2)nn1-c1ccc(Cl)cc1,1.1,13.0,-3.96,x,11.2,-0.0196
CCC(C)c1ccc(O)c(NC(=O)c2ncn[nH]2)c1 (stereo not drawn),1.8,-10.5,0.52,0.176,2.5,-0.413
CCCN(c1nc(C)cc(OC)n1)S(=O)(=O)c1ccccc1,1,-4.7,-4.75*,-0.585,24.0,-0.565
CCC(=O)NC(=S)Nc1ccc(Cl)cn1,1.1,5.3,-0.144,x,-1.0,2.22*
CCOC(=O)c1c(-c2ccc(C)o2)csc1NC(=O)CSc1ncn[nH]1,2.2*,1.4,-3.99,x,33.9*,0.716
CCOC(=O)c1c(-c2ccc(OC)cc2)csc1NC(=O)CSc1ccccc1,0.8,-8.3,-4.76*,x,0.9,0.202
N#Cc1c(N)nc2c(c1-c1ccccc1)CCCC2,1,-2.5,0.128,x,11.9,-0.593
c1ccc(-c2noc(-c3cccc4ccccc34)n2)nc1,0.9,15.7,-1.79,-2.84*,14.2,0.87
CC(C)CCn1c(Oc2ccccc2Cl)nc2c1c(=O)n(C)c(=O)n2C,1.2,14.7,-4.9*,x,31.9*,-0.0567
CCSc1nc(-c2ccc(OC)cc2)n(-c2nc3ccccc3s2)n1,0.9,0.2,-2.76,0.196,20.6,1.32
CC(C)N1CC=C2C(C#N)=C(N)C(C#N)(C#N)[C@H](c3ccoc3)[C@H]2C1,1,-0.8,-4.56*,x,20.2,0.017
Cc1cc(F)ccc1NCc1cc2c(cc1[N+](=O)[O-])OCO2,1,6.1,-3.57,x,2.0,-8.02*
C=CCc1cc(C(=O)N2CCCCC2)ccc1O,1.1,-0.7,x,-0.51,-0.6,0.632
COc1ccccc1N1CCN(C(=O)c2cc(-c3ccc(Cl)cc3)on2)CC1,1,-2.8,-2.39,-0.776,39.6*,0.494
CCOc1cccc(OCCCCN2CCOCC2)c1,1.2,14.2,0.415,x,17.8,-0.919
Cc1ccc(N2CCN(C(=O)c3ccccc3Br)CC2)c(C)c1,1.5,1.5,-3.86,0.878,37.2*,0.896
CC(C)NC(=O)c1ccccc1NC(=O)C1CCCO1 (stereo not drawn),0.9,-3.0,0.317,x,7.4,-0.0339
CCC1/C(=N\O)CC(c2ccco2)NC1c1ccco1 (stereo not drawn),0.9,-5.5,-0.0267,x,8.5,-0.906
Cc1ccc(-c2nnc(N3CCN(C(=O)CSc4ncn[nH]4)CC3)c3ccccc23)cc1,1.6,4.6,2.76,-1.9,-3.3,2.68*
O=C(Nc1ccc2oc(-c3cccc4ccccc34)nc2c1)c1ncn[nH]1,x,-1.0,-0.0197,x,1.1,-0.937
CCNc1nc(NC(C)C)nc(SCCOc2ccc(C)cc2)n1,1,4.5,-1.44,x,31.0*,-0.348
Cc1sc(NC(=O)CSc2nnc(-c3ccccc3)o2)c(C#N)c1C,1,0.2,3.23,0.275,45.6*,-0.305
CCCNC(=O)N1CCN(S(=O)(=O)c2ccc(C)c(C)c2)CC1,x,x,0.234,x,x,-0.389
